Source: PubChem BioAssay AID651661 (Broad Institute, 2012)
Among all 350,000 compounds or so, about 2,300 (0.66%) were called active. What follows is part of a selection rich in actives, with near analogues and random picks from the rest. A number with no mark means an inactive call.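 How the source made its calls: active means mean inhibition of at least 50% after viability correction, with every replicate also passing that limit; inconclusive means mean reaches 50% but only one of two replicates passes; inactive means the rest.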

Experiment: blockers of EWS/Fli transcriptional output – A673 cells, NR0B1 luciferase, luminescence, MLPCN library, primary screen (AID 651661);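 further: firefly luciferase signal divided by Alamar Blue viability fluorescence both relative to DMSO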
Conditions: A673 NR0B1-luciferase reporter, viability-normalised; at 12.6 µM; active compounds read high

SMILES	inhibition
Cc1ccccc1S(=O)(=O)N1[C@H](CO)[C@@H](c2ccc(-c3ccccc3)cc2)[C@@H]1C#N	18.6%
CC(C)NC(=O)N1C[C@@H]2[C@H](c3ccccc31)[C@@H](CO)N2Cc1ccc(Cl)cc1	14.5%
O=C(CCc1ccccc1Cl)Nc1ccc(S(=O)(=O)Nc2nccs2)cc1	8.82%
O=C(C[C@H]1C=C[C@@H](NC(=O)NC2CCCCC2)[C@@H](CO)O1)NCc1ccc(Cl)cc1	-5.17%
COC(=O)C1=C(C)N(Cc2ccc(C(F)(F)F)cc2)C(=NCc2ccccc2)NC1c1ccccc1C(F)(F)F (stereo not given)	25.1%
CNC[C@H]1OCCCC[C@@H](C)Oc2ccc(NC(=O)Nc3ccc(C(F)(F)F)cc3)cc2C(=O)N([C@H](C)CO)C[C@H]1C	-7.97%
Cc1ccc(S(=O)(=O)Nc2ccc3c(c2)C(=O)N([C@@H](C)CO)C[C@@H](C)[C@@H](CN(C)Cc2ccc(C(=O)Nc4ccccc4N)cc2)O3)cc1	51.7% (active)
C[C@H](CO)N1C[C@H](C)[C@@H](CN(C)C(=O)NC2CCCCC2)Oc2ccc(NC(=O)c3ccncc3)cc2CC1=O	-1.15%
COc1ccc(NC(=O)C2Cc3c(-c4ccc5c(c4)OCO5)ccnc3O2)cn1 (stereo not given)	52.6% (active)
O=C(Nc1ccc(F)cc1)N[C@@H]1CC[C@H](CC(=O)N2CCCCC2)O[C@H]1CO	6.37%
CCCNC(=O)[C@H]1[C@H](CO)[C@H]2Cn3c(cccc3=O)[C@H]2N1Cc1ccccc1Cl	-2.68%
CN1CCN(CCCNC(=O)c2ccc(/C=C3\Oc4ccccc4N(Cc4ccc(Cl)cc4)C3=O)cc2)CC1	62.2% (active)
CCS(=O)(=O)Nc1ccc2c(c1)C(=O)N(C)[C@H]1CC[C@H](CC(=O)Nc3ccccc3)O[C@@H]1CO2	-5.08%
C[C@H](CO)N1C[C@H](C)[C@H](CN(C)CC2CCCCC2)Oc2ccc(NC(=O)CCCCCC(=O)Nc3ccccc3N)cc2CC1=O	51.8% (active)
CC(C)Cn1c(N)c(C(=O)COC(=O)CN2C(=O)C3CC=CCC3C2=O)c(=O)n(C)c1=O (stereo not given)	10.8%
CC1(C(=O)NCC2CCOCC2)Cc2c(-c3cccc(C(N)=O)c3)ccnc2O1 (stereo not given)	0.349%
C[C@@H]1CCCCO[C@@H](CN(C)Cc2ccc(C(F)(F)F)cc2)[C@@H](C)CN([C@H](C)CO)C(=O)c2cc(NC(=O)Nc3ccccc3)ccc2O1	-6.47%
O=C(c1ccccc1)N1CC(=O)N2[C@@H](CO)[C@H](c3ccc(C#CC4CC4)cc3)[C@@H]2C1	-6.36%
O=C(c1ccccc1)N1CCN(c2cc(-c3ccccc3)nc3cc(-c4cccc(Cl)c4)nn23)CC1	-22.8%
C[C@H]1CN([C@@H](C)CO)C(=O)c2ccccc2-c2ccccc2CO[C@H]1CN(C)Cc1ccc(-c2ccccc2)cc1	8.23%
